This note sets out measurements from PubChem BioAssay (NCATS).

In this experiment the target is Calcium and integrin-binding protein 1 (Homo sapiens) (UniProt Q99828). Nature of the experiment: Primary qHTS for Identification of Calcium Integrin Binding Protein 1 (CIB1) Competitor (AID 1508620). Also: top concentration of the series differs between compounds. Put shortly:
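Fluorescence polarization competition: GST-tagged CIB1 (1 uM final) preincubated with compound 15 min at room temperature, then FITC-labelled alphaIIb peptide (100 nM final) added. After 15 min at room temperature, polarization read at Ex 480/Em 540.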
For orientation: qHTS replaces the single test concentration by a dilution series.

Results filed as inconclusive are left out. Where a call stands in place of a potency, no number is given. The source made the active and inactive calls. Calls follow the shape of the dose curve; as a rule, active = well fitted inhibition curve with a large enough effect; inconclusive = small, poorly fitted or top-dose-only effect; inactive = flat fitted curve, though single readings scatter.

Chain of Calcium and integrin-binding protein 1 (Homo sapiens) (Q99828 whole entry, looked up): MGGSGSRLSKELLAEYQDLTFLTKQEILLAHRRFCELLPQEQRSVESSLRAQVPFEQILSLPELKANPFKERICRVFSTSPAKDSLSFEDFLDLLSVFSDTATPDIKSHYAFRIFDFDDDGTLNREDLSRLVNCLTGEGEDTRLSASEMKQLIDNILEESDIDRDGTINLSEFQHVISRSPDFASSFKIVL

For the molecule `c1csc(CNc2ncnc3ccc(-c4ccc5c(c4)OCCO5)cc23)c1`, the Potency result was “inactive”.

`COc1ccc(C2=Nn3c(nnc3-c3ccccc3F)SC2)cc1OC1CCOC1` (stereo not given): the Potency result is “inactive”.

On to `O=C(CN1C(=O)N/C(=C\c2cccn2-c2cccc(C(=O)O)c2)C1=O)Nc1ccc(F)cc1`, for which the Potency entry was “inactive”.

With `Cc1cccc(-c2nnc(C)n2CCCn2ccnc2)c1N`, the Potency result was “inactive”.

`CCOC(=O)c1[nH]c2c(c1C)C(=O)CCC2`: the Potency entry is “inactive”.

Take `Oc1cc(Nc2ccc(N3CCCCC3)cc2)cc2cccnc12`: the Potency result is “inactive”.

Turning to `Oc1c(C(Nc2ccccn2)c2ccccc2)cc(Cl)c2cccnc12` (stereo not given), the Potency result was “inactive”.

Take `CC(C)(C)OC(=O)NCc1nnc(C(C(=O)OCc2ccccc2)c2ccccc2)s1` (stereo not given): the Potency result is “inactive”.

With `Cc1nc(CCN(C)c2ncnc3ccc(-c4ccc5c(c4)OCO5)cc23)cs1`, the Potency result is “inactive”.

As to `N[C@H]1CCN(c2cnc3c(O)ccc(C(=O)O)c3c2)C1`, the Potency entry was “inactive”.

Turning to `c1coc(-c2ccc3ncnc(NCc4cccs4)c3c2)c1`, the Potency entry is “inactive”.

With `Cc1ccc(NS(=O)(=O)c2ccc3c(c2)CC(=O)N3C)cc1C`, the Potency result is “inactive”.

Take `O=C1N/C(=C\c2ccco2)C(=O)N1Cc1ccc(F)cc1`: the Potency entry was “inactive”.

For the molecule `Cc1ccc(-c2cnn(CC(=O)NCCc3ccccc3)c(=O)c2)cc1`, the Potency entry is “inactive”.

In the case of `O=C(Nc1ccc(F)c(C(F)(F)F)c1)Nc1nnc(-c2ccncc2)o1`, the Potency entry is “inactive”.

`COc1ccc(C(F)(F)F)cc1NC(=O)C(OC(=O)CNC(=O)c1ccccc1)c1ccccc1` (stereo not given): the Potency entry is “inactive”.

Turning to `Cc1cc2c(s1)c1cnn(Cc3cc(F)cc(F)c3F)c(=O)c1n2C`, the Potency result was “inactive”.

On to `COc1ccc(-c2ccc(=O)n(CC(=O)NCCc3ccccc3)n2)cc1`, for which the Potency entry is “inactive”.

As for `COc1cccc(C2c3c(ncn(CCN4CCOCC4)c3=N)Oc3ccc4ccccc4c32)c1` (stereo not given), the Potency entry is “inactive”.

Turning to `N/C(=N\c1nnc(-c2ccncc2)s1)Nc1ccc(F)c(C(F)(F)F)c1`, the Potency result was “inactive”.

Consider `O=C(Nc1ccc(Cl)c(Cl)c1)Nc1ccc(-c2ccncc2)s1`, for which the Potency result was “inactive”.

In the case of `COc1cc(O)c(C(CC(=O)N2CCC(c3ccccc3)CC2)c2ccc(OC)c(OC)c2)c(OC)c1` (stereo not given), the Potency result is “inactive”.

Consider `FC(F)(F)c1ccc(N2CCN(C(=S)Nc3ccccn3)CC2)cc1`, for which the Potency entry is “inactive”.

Turning to `N#CN1CCC(NS(=O)(=O)c2ccc(F)cc2)C1` (stereo not given), the Potency result is “inactive”.

Take `C[C@@H]1CN(S(=O)(=O)c2ccc3c(c2)OCCO3)CCN1S(=O)(=O)c1c(F)cccc1F`: the Potency result was “inactive”.

As for `CC(=O)Nc1sc2c(c1-c1csc3ccccc13)CCNC2`, the Potency result was “inactive”.

Consider `O=C(c1ccc2c(c1)ncn2-c1ccc(Cl)cc1)N1CCCCC1`, for which the Potency entry is “inactive”.

For `CCNC(=O)c1ccc(-c2ccc3ncnc(NCC(C)(C)C)c3c2)o1`, the Potency entry is “inactive”.

On to `N#Cc1cccc(-c2noc(-c3ccccc3F)n2)c1`, for which the Potency result is “inactive”.

With `COc1ccc(C2=Nn3c(nnc3-c3ccccc3Cl)SC2)cc1OC1CCOC1` (stereo not given), the Potency result is “inactive”.

As for `Cc1cnc(-c2ccccc2C(C)C)nc1NCc1ccc(-c2ccnc(C(F)(F)F)c2)cc1`, the Potency entry is “inactive”.

`CC(=O)Nc1sc2c(c1-c1nc3ccccc3s1)CC(C)NC2` (stereo not given): the Potency entry is “inactive”.

On to `O=C(Nc1ccc(Br)c(Br)c1)Nc1nnc(-c2cccnc2)s1`, for which the Potency entry was “inactive”.

For the molecule `Cc1cc2c(s1)c1cnn(Cc3c(F)c(F)c(C(F)(F)F)c(F)c3F)c(=O)c1n2C`, the Potency result is “inactive”.

For `O=C(Nc1ncc(Cc2ccc(C(F)(F)F)cc2)s1)c1ccco1`, the Potency entry was “inactive”.

Regarding `N#CN1CCC(NS(=O)(=O)c2ccc(F)cc2)CC1`, the Potency entry was “inactive”.

For `Cc1ccc(OCCn2c(CCNC(=O)c3ccc[nH]3)nc3ccccc32)cc1`, the Potency result is “inactive”.

For the molecule `CC(C)(C)OC(=O)N1CCN(c2ccc(NCc3ccc(-c4ccc(C(C)(C)C)cc4)o3)cc2)CC1`, the Potency result is “inactive”.

For `Cc1ccc(NS(=O)(=O)c2cc3c(cc2Br)NC(=O)CO3)cc1C`, the Potency entry is “inactive”.

`COc1ccc(C2Nc3ccccc3C(=O)N2CCc2ccc(Cl)cc2Cl)cc1COc1ccc(NC(C)=O)cc1` (stereo not given): the Potency result was “inactive”.

Take `CC(=O)NC(c1cc(Cl)c2ccccc2c1O)C1CC1` (stereo not given): the Potency entry was “inactive”.

`O=C(O)c1c(-c2ccccc2)no[n+]1[O-]`: the Potency result was “inactive”.

`O=C(Nc1cccc(-c2nn3c(=O)cc(N4CCNCC4)nc3s2)c1)C1CCNCC1`: the Potency entry was “inactive”.

Regarding `O=c1c2ccccc2nc2sc(Nc3ccc(Oc4ccccc4)cc3)nn12`, the Potency result is “inactive”.

In the case of `N#Cc1ccc(-c2ccc(CNc3ccc(N4CCOCC4)cc3)o2)cc1`, the Potency result was “inactive”.

On to `CN(C)c1cccc(-c2csc(N3CCC(C(N)=O)CC3)n2)c1`, for which the Potency result was “inactive”.

Take `Cc1ccc(OCCn2c(CCNC(=O)C(C)(C)C)nc3ccccc32)cc1`: the Potency entry is “inactive”.

For `Cc1ccccc1C(=O)N1CCc2cc(-n3cc(NC(=O)Cc4ccccc4)cn3)ccc21`, the Potency entry was “inactive”.

As to `CC(=O)Nc1cccc(OC2=NS(=O)(=O)c3ccccc32)c1`, the Potency entry is “inactive”.

On to `Cc1cc(C)nc(NC(=S)N2CCN(c3cccc([N+](=O)[O-])c3)CC2)c1`, for which the Potency result is “inactive”.

With `COc1ccccc1-c1csc2ncnc(Sc3nnnn3C)c12`, the Potency entry is “inactive”.

As to `Cc1sc(NC(=O)Cc2ccc3c(c2)OCO3)nc1-c1ccc2c(c1)CCN2C(=O)c1ccccc1C(F)(F)F`, the Potency result is “inactive”.

In the case of `O=C1c2ccccc2C(=O)N1c1ccc2ccccc2n1`, the Potency result was “inactive”.

On to `CC(=O)c1ccc(N2CCN(S(=O)(=O)c3ccc4c(c3)OCC(=O)N4)CC2)cc1`, for which the Potency entry is “inactive”.

Take `CCOc1ccc(C(=O)Nc2ccc(-c3nc4ccccc4[nH]3)cc2)cc1`: the Potency entry was “inactive”.

Consider `O=[S+]([O-])(Nc1ccccc1)c1ccc(NCc2ccc(Cl)cc2O)cc1`, for which the Potency entry was “inactive”.

For the molecule `N#CN1CCC(NC(=O)c2cccc(C(F)(F)F)c2)CC1`, the Potency entry is “inactive”.

Turning to `O=c1c(Nc2ccc(Br)c(Br)c2)c(Nc2nnc(-c3ccncc3)s2)c1=O`, the Potency result is “inactive”.

With `c1nc(NCCCN2CCCCC2)c2cc(-c3ccc4c(c3)OCO4)ccc2n1`, the Potency entry is “inactive”.

Regarding `O=C(Nc1ncc(Cc2ccc(C(F)(F)F)cc2)s1)c1ncc(-c2ccccc2)[nH]1`, the Potency result is “inactive”.
